From PubChem BioAssay (NCATS)
“And” between values parts separate entries of the source, which are not always exact repeats. Equal values may be shown once. Inconclusive results are not listed. A call without a number means that no potency is given here. The source made the active and inactive calls. Unless noted, calls follow the shape of the dose curve; as a rule, active = well fitted inhibition curve with a large enough effect; inconclusive = small, poorly fitted or top-dose-only effect; inactive = flat fitted curve, though single readings scatter.

Test system: PC49
Experiment: qHTS profiling for inhibitors of Plasmodium falciparum proliferation (AID 504749); also: nearly all actives have a fitted effect of over 60% in size; also: potency is read from the fitted curve at half-maximal effect
Details: P. falciparum in erythrocytes, SYBR Green DNA, 72 h; series mostly up to 12.8 µM
Procedure, shortened: (§1)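 Infected RBCs, 0.3% parasitemia/2.5% Hct final; cpd 72 h, 37 C, 5% CO2; lysis buffer with saponin/triton/SYBR Green I, o/n RT dark; FI 485/535; norm. to artemisinin (0.29 uM) and DMSO.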
In the case of C[N+](C)(C)CC(O)CC(=O)O (stereo unspecified), the Potency is reported as “inactive”. For CN1CCCC[C@@H]1CCN1c2ccccc2Sc2ccc(S(C)=O)cc21 (stereo partly specified), the Potency was “inactive”. In the case of O=C(Cc1cccs1)NC1C(=O)N2C(C(=O)[O-])=C(C[n+]3ccccc3)CSC12 (stereo unspecified), the Potency is reported as “inactive”. In the case of CN(C)CC/C=C1\c2ccccc2CSc2ccccc21, the Potency is reported as “inactive”. For C[C@@H]1CCC[C@H](C)N1NC(=O)c1ccc(Cl)c(S(N)(=O)=O)c1, the Potency was “inactive”. For CC(C)N1CCN(c2ccc(OC[C@@H]3CO[C@@](Cn4cncn4)(c4ccc(Cl)cc4Cl)O3)cc2)CC1, the Potency was “inactive”.

Test system: SC27B
Experiment: as above
Details: P. falciparum in erythrocytes, SYBR Green DNA, 72 h; series mostly up to 12.8 µM
Procedure, shortened: as §1
With C[N+](C)(C)CC(O)CC(=O)O (stereo unspecified) the Potency was “inactive”. In the case of CN1CCCC[C@@H]1CCN1c2ccccc2Sc2ccc(S(C)=O)cc21 (stereo partly specified), the Potency is reported as “inactive”. For O=C(Cc1cccs1)NC1C(=O)N2C(C(=O)[O-])=C(C[n+]3ccccc3)CSC12 (stereo unspecified), the Potency was “inactive”. For C[C@@H]1CCC[C@H](C)N1NC(=O)c1ccc(Cl)c(S(N)(=O)=O)c1, the Potency was “inactive”. For CC(C)N1CCN(c2ccc(OC[C@@H]3CO[C@@](Cn4cncn4)(c4ccc(Cl)cc4Cl)O3)cc2)CC1, the Potency was “inactive”.

Test system: TAB109
Experiment: as above
Details: P. falciparum in erythrocytes, SYBR Green DNA, 72 h; series mostly up to 12.8 µM
Procedure, shortened: as §1
With C[N+](C)(C)CC(O)CC(=O)O (stereo unspecified) the Potency was “inactive”. With CN1CCCC[C@@H]1CCN1c2ccccc2Sc2ccc(S(C)=O)cc21 (stereo partly specified) the Potency was “inactive”. With O=C(Cc1cccs1)NC1C(=O)N2C(C(=O)[O-])=C(C[n+]3ccccc3)CSC12 (stereo unspecified) the Potency was “inactive”. With C[C@@H]1CCC[C@H](C)N1NC(=O)c1ccc(Cl)c(S(N)(=O)=O)c1 the Potency was “inactive”. For CC(C)N1CCN(c2ccc(OC[C@@H]3CO[C@@](Cn4cncn4)(c4ccc(Cl)cc4Cl)O3)cc2)CC1, the Potency was “inactive”.

Test system: TAB113
Experiment: as above
Details: P. falciparum in erythrocytes, SYBR Green DNA, 72 h; series mostly up to 12.8 µM
Procedure, shortened: as §1
In the case of C[N+](C)(C)CC(O)CC(=O)O (stereo unspecified), the Potency is reported as “inactive”. In the case of CN1CCCC[C@@H]1CCN1c2ccccc2Sc2ccc(S(C)=O)cc21 (stereo partly specified), the Potency is reported as “inactive”. With O=C(Cc1cccs1)NC1C(=O)N2C(C(=O)[O-])=C(C[n+]3ccccc3)CSC12 (stereo unspecified) the Potency was “inactive”. With C[C@@H]1CCC[C@H](C)N1NC(=O)c1ccc(Cl)c(S(N)(=O)=O)c1 the Potency was “inactive”. With CC(C)N1CCN(c2ccc(OC[C@@H]3CO[C@@](Cn4cncn4)(c4ccc(Cl)cc4Cl)O3)cc2)CC1 the Potency was “inactive”.

Test system: TAB165
Experiment: as above
Details: P. falciparum in erythrocytes, SYBR Green DNA, 72 h; series mostly up to 12.8 µM
Procedure, shortened: as §1
For C[N+](C)(C)CC(O)CC(=O)O (stereo unspecified), the Potency was “inactive”. With CN1CCCC[C@@H]1CCN1c2ccccc2Sc2ccc(S(C)=O)cc21 (stereo partly specified) the Potency was “inactive”. In the case of O=C(Cc1cccs1)NC1C(=O)N2C(C(=O)[O-])=C(C[n+]3ccccc3)CSC12 (stereo unspecified), the Potency is reported as “inactive”. For C[C@@H]1CCC[C@H](C)N1NC(=O)c1ccc(Cl)c(S(N)(=O)=O)c1, the Potency was “inactive”. For CC(C)N1CCN(c2ccc(OC[C@@H]3CO[C@@](Cn4cncn4)(c4ccc(Cl)cc4Cl)O3)cc2)CC1, the Potency was “inactive”.

Test system: W2
Experiment: as above
Details: P. falciparum in erythrocytes, SYBR Green DNA, 72 h; series mostly up to 12.8 µM
Procedure, shortened: as §1
In the case of C[N+](C)(C)CC(O)CC(=O)O (stereo unspecified), the Potency is reported as “inactive”. For CN1CCCC[C@@H]1CCN1c2ccccc2Sc2ccc(S(C)=O)cc21 (stereo partly specified), the Potency was “inactive”. For O=C(Cc1cccs1)NC1C(=O)N2C(C(=O)[O-])=C(C[n+]3ccccc3)CSC12 (stereo unspecified), the Potency was “inactive”. For CN(C)CC/C=C1\c2ccccc2CSc2ccccc21, the Potency was 1280 nM (active). In the case of C[C@@H]1CCC[C@H](C)N1NC(=O)c1ccc(Cl)c(S(N)(=O)=O)c1, the Potency is reported as “inactive”. With CC(C)N1CCN(c2ccc(OC[C@@H]3CO[C@@](Cn4cncn4)(c4ccc(Cl)cc4Cl)O3)cc2)CC1 the Potency was “inactive”.

Molecular target: Nuclear receptor subfamily 1 group I member 2 (Rattus norvegicus) (UniProt Q9R1A7)
Sequence (Q9R1A7 whole entry, looked up): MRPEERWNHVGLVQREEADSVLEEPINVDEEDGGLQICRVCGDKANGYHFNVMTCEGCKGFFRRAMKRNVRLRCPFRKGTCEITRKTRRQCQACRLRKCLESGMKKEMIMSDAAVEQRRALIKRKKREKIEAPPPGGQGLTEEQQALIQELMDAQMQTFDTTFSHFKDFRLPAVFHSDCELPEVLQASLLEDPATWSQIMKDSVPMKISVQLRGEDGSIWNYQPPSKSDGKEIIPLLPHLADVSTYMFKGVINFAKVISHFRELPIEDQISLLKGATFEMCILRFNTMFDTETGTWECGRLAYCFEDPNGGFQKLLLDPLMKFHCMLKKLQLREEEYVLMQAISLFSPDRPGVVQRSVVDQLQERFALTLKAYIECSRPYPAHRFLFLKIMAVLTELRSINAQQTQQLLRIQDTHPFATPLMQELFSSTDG
Experiment: qHTS assay for small molecule activators of the rat pregnane X receptor (rPXR) signaling pathway (AID 651751; call rule not given here)
Details: rPXR reporter cells, luciferase (One-Glo), 24 h
With Cc1occc(=O)c1O the max response was 3.86% (inactive). For C=C(C)[C@H]1CC=C(C)C(=O)C1, the max response was -2.55% (inactive) and 3.05% (inactive). For COS(C)(=O)=O, the max response was 0.398% (inactive). For CC1=CC(=O)CC(C)(C)C1(O)/C=C/C(C)=C\C(=O)O (stereo unspecified), the max response was -0.742% (inactive). In the case of C=CC(C)(O)CCC=C(C)C (stereo unspecified), the max response is reported as 2.77% (inactive) and 2.88% (inactive).

Test system: not listed separately
Experiment: qHTS assay for small molecule activators of the human pregnane X receptor (PXR) signaling pathway (AID 720659; call rule not given here)
Details: DPX-2 HepG2 CYP3A4-luciferase, 24 h; series mostly up to 92.3 µM
In the case of Cc1occc(=O)c1O, the outcome is reported as “inactive”. With C=C(C)[C@H]1CC=C(C)C(=O)C1 the outcome was “inactive”. For COS(C)(=O)=O, the outcome was “inactive”. For CC1=CC(=O)CC(C)(C)C1(O)/C=C/C(C)=C\C(=O)O (stereo unspecified), the outcome was “inactive”.
